HT1080 IDH1KD tx: kills HT-1080 cells with IDH1 knockdown; Potency, µM (highest dose often 46.1 µM), without a hit: at the top dose activity, negative = toxicity, most hits filed as cytotoxic; HT-1080 IDH1 knockdown viability, ATP luminescence, 48 h; AID 686971; hit rate 2% among 360,000;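 note: 0% = DMSO wells and -100% = cell-free medium wells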
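After a 2 h attachment period, IDH1KD HT-1080 cells took pin-transferred compound for 48 h at 37 °C; ATP-based luminescence after 10 min room-temperature reagent incubation reported viability.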
KB-V1 MDR tox: kills drug-selected multidrug resistant KB-V1 cells; Potency, µM (series often up to 46.1 µM), hits mostly cytotoxic; hit rate 3.4% among 400,000; KB-V1 MDR cells viability, CellTiter-Glo, 72 h; note: nearly all actives have a fitted effect of over 60% in size
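Luminescent ATP read-out (CellTiter-Glo, 10 min) measures survival of drug-selected KB-V1 MDR cells after 72 h, 37 degrees C compound exposure. Medium: phenol-red-free DMEM, 10% FBS. Values from fitted concentration-response curves.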
KB-3-1 tox: KB-3-1 parental cell cytotoxicity; KB-3-1 viability, CellTiter-Glo ATP luminescence, 72 h; AID 1347075; hit rate 1.4% among 400,000; Potency, µM (top dose mostly 46.1 µM), hits mostly cytotoxic; note: nearly all actives have a fitted effect of over 60% in size
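Using CellTiter-Glo luminescence, growth of non-resistant KB-3-1 adenocarcinoma cells is assessed 72 h after pin-tool compound addition at 37 °C. Normalized responses across the concentration series yield fitted curves.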
HT1080-NT tox: kills 2HG-producing HT-1080-NT fibrosarcoma cells; hit rate 1.6% among 360,000; HT-1080-NT fibrosarcoma viability, CellTiter-Glo ATP luminescence, 48 h; Potency, µM (top dose mostly 46.1 µM), inactives show at the top dose activity, negative = less viability, actives largely listed as cytotoxic;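 note: NT is the 2HG producing partner of a matched IDH1 knockdown line; 0% = DMSO-treated cells and -100% = media-only wells without cells; nearly all actives have a fitted effect of over 55% in size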
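A 48-hour cytotoxicity screen used HT-1080-NT cells plated 2 hours before compound delivery. ATP-based CellTiter-Glo luminescence measured viability, normalized to DMSO and no-cell controls.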
DT40 TDP1 no CPT: qHTS for Inhibitors of human tyrosyl-DNA phosphodiesterase 1 (TDP1): qHTS in cells in absence of CPT | DT40 Tdp1-/- hTDP1 cells, no CPT, ATP luminescence, 48 h | Potency, µM (top dose mostly 46.2 µM), inactives show at the top dose activity change, negative = growth inhibition, most hits filed as inhibitors | hit rate 15% among 420,000; note: nearly all actives have a fitted effect of over 55% in size
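A cellular qHTS used chicken DT40 cells lacking endogenous Tdp1 but carrying stably transfected human TDP1. Compounds were applied without camptothecin, and cell growth kinetics were judged by ATP-dependent luminescence after ≥48 hr.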
TDP1 cell CPT: DT40-hTDP1 cell growth loss with CPT | Potency, µM (highest dose often 46.2 µM), without a hit: at the top dose activity change, negative = growth inhibition, actives largely listed as inhibitors | hit rate 12% among 420,000 | chicken DT40 Tdp1-/-;hTDP1 cells + 20 nM CPT, ATP luminescence, 48 h | AID 686979; note: nearly all actives have a fitted effect of over 55% in size
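Chicken DT40 Tdp1-/- cells stably complemented with human TDP1 were seeded at 400 cells/well in medium containing 20 nM camptothecin, exposed to pin-transferred compounds, and grown at 37 °C for at least 48 hr. Viability was read as ATP luminescence.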
* hit, by the source's call; i = inactive; u = inconclusive; x = no result shown. Rows were chosen to be rich in hits. Some 19% of all compounds tested hit in one or more screens of this group. Calls come from the whole dose curve; as a rule, active = well fitted curve in the direction sought with a large enough effect; inconclusive = small, poorly fitted or top-dose-only effect, or another doubt; inactive = no such curve, though single readings can be large; an effect the other way counts as inactive or inconclusive. Unless noted, % is set by controls: 0 for no effect and ±100 for the full control effect; potency is the fitted concentration of half-maximal effect.

SMILES | HT1080 IDH1KD tx | KB-V1 MDR tox | KB-3-1 tox | HT1080-NT tox | DT40 TDP1 no CPT | TDP1 cell CPT
COc1ccc(CNC(=O)CC2N=C3c4ccccc4N=C(SCC(=O)Nc4ccc(C(C)C)cc4)N3C2=O)cc1 (centres undefined) | x | i | i | x | -22% | -10%
COc1ccc(-c2nc(CSc3nncn4c3cc3oc(C)cc34)c(C)o2)cc1 | x | i | i | x | u | u
COc1ccccc1N1CCN(C(=O)c2ccc(-c3ccccc3)cc2)CC1 | -11% | u | i | -24% | 13µM* | u
COc1ccc(S(=O)(=O)N2CCC(C(=O)Nc3ccccc3N3CCCCC3)CC2)cc1OC | 1% | u | i | -5% | u | u
O=C(CN(c1ccccc1)S(=O)(=O)c1ccccc1[N+](=O)[O-])N1CCCC1 | 10% | i | u | 15% | -14% | -1%
COc1ccc(/C=C\c2nc(=O)c3ccccc3o2)cc1 | -2% | i | i | -1% | 7.3µM* | u
O=C(COc1ccc(Br)cc1)N1CCOCC1 | -2% | i | i | -4% | -16% | -11%
COc1ccc2c(Sc3ccccc3)c(C(=O)NCc3ccc(OC(C)C)cc3)[nH]c2c1 | x | i | i | x | u | u
COc1cccc(/C=C2\SC(=S)N(NS(=O)(=O)c3ccccc3)C2=O)c1OC | 1% | i | i | 5% | 0% | u
CCOc1ccccc1Nc1cc(C)nc2ccc(C)cc12 | u | 12µM* | u | u | 21µM* | u
COc1cc(/C=N/N2CCOCC2)ccc1OCc1ccc(Cl)cc1 | -2% | i | i | 1% | u | -2%
CCN(CC)c1ccc(N=Cc2ccc([N+](=O)[O-])o2)cc1 | u | i | 18µM* | 18µM* | 10µM* | 5.8µM*
CCC(=O)Nc1cc(-c2nnc(OC)c3ccccc23)ccc1N1CCOCC1 | 10% | i | i | 5% | u | -27%
Cc1nn(-c2ccccc2)c(C)c1C(=O)OC(C)C(=O)NC1CCCCC1C (centres undefined) | -2% | u | i | 0% | 21µM* | 13µM*
Cc1ccc(NC(=O)c2cccs2)cc1S(=O)(=O)Nc1cccc(Cl)c1 | -30% | i | i | -16% | u | -13%
CC(C)NC(=S)NC(c1ccccc1)(c1ccccc1)c1ccccc1 | -8% | u | u | -13% | 23µM* | u
CCCC[C@@H]1CNC(=S)N1CCC12CC3CC(CC(C3)C1)C2 | -9% | u | i | -8% | 18µM* | u
CC1=NN(C(=O)c2csc(C)c2C)C(O)(C(F)(F)F)C1 (centres undefined) | 6% | i | i | 1% | 0.92µM* | 0.65µM*
COc1ccccc1-n1c(-c2ccc(F)cc2)coc1=O | 28% | i | i | 19% | 2% | 15%
Cc1snnc1C(=O)NC(=S)Nc1ccccc1 | -4% | i | i | 17% | 13µM* | -29%
CN(C)c1ccc(/C=C2\C(Cl)=Cc3ccccc32)cc1 | x | i | i | x | u | u
Cc1cc(C)n(S(=O)(=O)c2ccccc2[N+](=O)[O-])n1 | 11% | i | i | 4% | -24% | u
COc1ccccc1NC(=O)N1CCC(c2nc3cc(C)c(C)cc3[nH]2)CC1 | 5.8µM* | 9.2µM* | 1.6µM* | 5.8µM* | 1.8µM* | 3.7µM*
Oc1ccc(/C=N/N(c2ccccc2)c2ccccc2)cc1O | u | i | i | -8% | u | 10µM*
Cc1ccccc1OCC(=O)NCC(c1ccc(Cl)cc1)N1CCCCC1 (centres undefined) | x | i | i | x | 13µM* | 21µM*
SMILES | HT1080 IDH1KD tx | KB-V1 MDR tox | KB-3-1 tox | HT1080-NT tox | DT40 TDP1 no CPT | TDP1 cell CPT
COCCOC(=O)/C(C#N)=C/c1cn(Cc2ccccc2)nc1-c1cccnc1 | 6% | i | i | 16% | u | -16%
O=C(O)c1ccc(/C=C2\COc3ccccc3C2=O)cc1 | u | i | i | u | 18µM* | u
O=C(NCc1cccnc1)c1nc(-c2ccc(C(F)(F)F)cc2)no1 | -5% | i | i | -1% | 13µM* | 15µM*
C[C@@H]1CN([C@@H](C)CO)C(=O)CCCn2cc(nn2)CO[C@H]1CN(C)C(=O)c1ccc2ccn(C)c2c1 | 3% | i | i | -12% | u | 5%
Cc1ccc(C(=O)c2cc([N+](=O)[O-])ccc2N2CCOCC2)cc1C | 1.8µM* | 3.7µM* | 16µM* | u | 0.73µM* | 1.5µM*
CCC(=O)N1CCc2cc(CNC(=O)Nc3cc(C)ccc3C)ccc21 | x | i | i | x | -1% | -4%
CC(CCc1ccccc1)NC(=O)CCC1CCCC1 (centres undefined) | 13% | i | i | -4% | -21% | 6%
CCOc1ccc2nc(SCC(=O)N3CCN(C(=O)c4ccco4)CC3)sc2c1 | -8% | i | i | -1% | 12µM* | u
Cc1nnc(NC(=O)CSc2nnc(CC(=O)Nc3ccccc3Cl)n2C)s1 | 6% | i | i | 5% | 6% | 1%
CC1(C)Cc2c(c(N3CCCCC3)[nH]c(=S)c2C#N)CS1 | 14% | 12µM* | i | 5% | -27% | -1%
